Measured values as given in PubChem BioAssay.
“And” between values parts separate entries of the source, which are not always exact repeats. Equal entries are not always repeated. Values without a mark were called inactive. The source made the active and inactive calls.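 How the source made its calls: active means thallium flux through the channel raised or lowered by more than 3 SD from vehicle-only wells, actives on both sides; inactive means the rest.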 Non-standard residues stand in square brackets, D forms with d. Residues, ends and D or L forms follow the SMILES beside them. pGlu = O=C1CC[C@@H](C(=O)O)N1; Thz = O=C(O)[C@@H]1CSCN1

system: F380Y/beta2Delta; assay: BK channel mutant inhibitors and activators – cell-based, U2OS BacMam, thallium flux, beta subunits, selectivity assay, profiling panel (AID 1259406); conditions: U2OS BacMam BK variants, at 30 µM;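 further: initial slope of Thallos dye fluorescence rise after thallium is added; log ratio against the mean of 0.3% DMSO vehicle wells on the same plate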

| SMILES | log fold change Tl+ flux |
| --- | --- |
| O=C1CN2Cc3c(ccc(Cl)c3Cl)N=C2N1 | 0.0342 |
| COC(=O)C[C@](O)(CCCC(C)(C)O)C(=O)O[C@@H]1C(OC)=C[C@]23CCCN2CCc2cc4c(cc2[C@H]13)OCO4 | -0.00992 |
| CNCC[C@H](Oc1cccc2ccccc12)c1cccs1 | 0.0364 |
| O=c1[nH]c(=O)n(C2CCCO2)cc1F (stereo not given) | -0.0133 |
| CSc1nc2cc(Oc3cccc(Cl)c3Cl)c(Cl)cc2[nH]1 | -0.03 |
| CN(C)CCc1c[nH]c2ccc(Cn3cncn3)cc12 | 0 |
| COc1ccc(C[C@H](C)NC[C@@H](O)c2ccc(O)c(NC=O)c2)cc1 | 0.0145 |
| CC(C)C[C@H](NC(=O)[C@@H](O)[C@H](N)Cc1ccccc1)C(=O)O | 0.0093 |
| C[C@@H](c1ncncc1F)[C@](O)(Cn1cncn1)c1ccc(F)cc1F | 0.0265 |
| CN(C)CCCC1(c2ccc(F)cc2)OCc2cc(C#N)ccc21 (stereo not given) | 0.0311 and 0.0638 |
| CCOC(=O)c1ccc(OC(=O)CCCCCN=C(N)N)cc1 | -0.0274 |
| Cc1c(C(=O)NN2CCCCC2)nn(-c2ccc(Cl)cc2Cl)c1-c1ccc(I)cc1 | -0.0265 |
| CC(C)NCC(O)c1ccc(NS(C)(=O)=O)cc1 (stereo not given) | 0.0277 |
| O=C(NC(=O)c1ccccc1Oc1ccc(Cl)cc1Cl)Nc1cc(Cl)cc(Cl)c1 | -0.00408 |
| CC(=O)NC[C@H]1CN(c2ccc(N3CCOCC3)c(F)c2)C(=O)O1 | -0.0137 |
| CC(CCCCC(=O)Nc1ccc(C(F)(F)F)cc1)NCCc1cnc[nH]1 (stereo not given) | -0.00659 |
| O=C(c1ccc(OCCN2CCCCC2)cc1)c1c(-c2ccc(O)cc2)sc2cc(O)ccc12 | 0.0463 |
| O=C1CC[C@@H](C(=O)N2CSC[C@H]2C(=O)O)N1 ([pGlu]-[Thz]-OH) | 0.00122 |
| CN/C(=C\[N+](=O)[O-])NCCSCc1csc(CN(C)C)n1 | 0.0292 |
| CNCC[C@@H](Oc1ccccc1C)c1ccccc1 | 0.0334 |

| SMILES | log fold change Tl+ flux |
| --- | --- |
| Cc1cccc(CCN2CCC(C(=O)c3ccc(NS(C)(=O)=O)cc3)CC2)n1 | 0.0105 |
| CN(C)CCOc1ccc(/C(=C(/CCCl)c2ccccc2)c2ccccc2)cc1 | 0.0156 |
| CC(C)(S)C(N)C(=O)O (stereo not given) | -0.0259 |
| CC[C@H]1OC(=O)[C@H](C)[C@@H](O[C@H]2C[C@@](C)(OC)[C@@H](O)[C@H](C)O2)[C@H](C)[C@@H](O[C@@H]2O[C@H](C)C[C@H](N(C)C)[C@H]2O)[C@](C)(O)C[C@@H](C)CN(C)[C@H](C)[C@@H](O)[C@]1(C)O | 0.0029 |
| NCC(O)c1ccc(O)c(O)c1 (stereo not given) | -0.00353 |
| CN1CC(=O)N2[C@H](c3ccc4c(c3)OCO4)c3[nH]c4ccccc4c3C[C@@H]2C1=O | 0.00366 |
| COC(=O)c1sccc1NN=C(C)c1ccc(NC(=O)C(Cl)Cl)cc1 | 0.0103 |
| Cc1cnc(C(=O)NCCc2ccc(S(=O)(=O)NC(=O)NC3CCCCC3)cc2)cn1 | -0.0103 |
| C/C(=C\C(=O)OCCCCCCCCC(=O)O)C[C@@H]1OC[C@H](C[C@@H]2O[C@H]2[C@@H](C)[C@H](C)O)[C@@H](O)[C@H]1O | 0.0619 |
| FC(F)(F)c1cc(C=Cc2noc(-c3ccc(CN4CCCC4)cc3)n2)cc(C(F)(F)F)c1 | -0.0239 |
| C[C@H]1O[C@H](O[C@H]2[C@H](O)[C@@H](O)[C@@H](O[C@H]3[C@H](O)[C@@H](O)C(O)O[C@@H]3CO)O[C@@H]2CO)[C@H](O)[C@@H](O)[C@@H]1N[C@H]1C=C(CO)[C@@H](O)[C@H](O)[C@H]1O (stereo not given in full) | 0.0097 |
| CCCCN1CCCC1CNC(=O)c1cc(C#N)c2ccccc2c1OC (stereo not given) | -0.243 (active) |
| COc1ccc2[nH]c(S(=O)Cc3ncc(C)c(OC)c3C)nc2c1 (stereo not given) | -0.007 |
| CN1[C@@H]2CCC[C@H]1CC(NC(=O)c1nn(C)c3ccccc13)C2 (stereo not given in full) | 0.036 |
| COc1c(N2C[C@@H]3CCCN[C@@H]3C2)c(F)cc2c(=O)c(C(=O)O)cn(C3CC3)c12 | 0.0707 |
| CCN(CC)CC#CCOC(=O)C(O)(c1ccccc1)C1CCCCC1 (stereo not given) | -0.0326 |
| COc1nc(C)nc(Cl)c1NC1=NCCN1 | -0.0248 |
| CC(Cc1ccc(O)c(O)c1)(NN)C(=O)O (stereo not given) | 0.0399 |
| CSc1nc(C)nc(Sc2cccc(C(F)(F)F)c2)c1C#N | 0.00499 |
| Cc1cc2c(s1)Nc1ccccc1N=C2N1CCN(C)CC1 | 0.0704 |

system: F380Y/beta4; assay: as above; conditions: U2OS BacMam BK variants, at 30 µM

| SMILES | log fold change Tl+ flux |
| --- | --- |
| O=C1CN2Cc3c(ccc(Cl)c3Cl)N=C2N1 | 0.00749 |
| COC(=O)C[C@](O)(CCCC(C)(C)O)C(=O)O[C@@H]1C(OC)=C[C@]23CCCN2CCc2cc4c(cc2[C@H]13)OCO4 | 0.013 |
| CNCC[C@H](Oc1cccc2ccccc12)c1cccs1 | -0.0361 |
| O=c1[nH]c(=O)n(C2CCCO2)cc1F (stereo not given) | -0.0214 |
| CSc1nc2cc(Oc3cccc(Cl)c3Cl)c(Cl)cc2[nH]1 | 0.0138 |
| CN(C)CCc1c[nH]c2ccc(Cn3cncn3)cc12 | 0.0107 |
| COc1ccc(C[C@H](C)NC[C@@H](O)c2ccc(O)c(NC=O)c2)cc1 | -0.0214 |
| CC(C)C[C@H](NC(=O)[C@@H](O)[C@H](N)Cc1ccccc1)C(=O)O | -0.0304 |
| C[C@@H](c1ncncc1F)[C@](O)(Cn1cncn1)c1ccc(F)cc1F | 0.000651 |
| CN(C)CCCC1(c2ccc(F)cc2)OCc2cc(C#N)ccc21 (stereo not given) | 0.0583 and -0.00121 |
| CCOC(=O)c1ccc(OC(=O)CCCCCN=C(N)N)cc1 | -0.0274 |
| Cc1c(C(=O)NN2CCCCC2)nn(-c2ccc(Cl)cc2Cl)c1-c1ccc(I)cc1 | -0.0348 |
| CC(C)NCC(O)c1ccc(NS(C)(=O)=O)cc1 (stereo not given) | 0.0134 |
| O=C(NC(=O)c1ccccc1Oc1ccc(Cl)cc1Cl)Nc1cc(Cl)cc(Cl)c1 | -0.00832 |
| CC(=O)NC[C@H]1CN(c2ccc(N3CCOCC3)c(F)c2)C(=O)O1 | -0.01 |
| CC(CCCCC(=O)Nc1ccc(C(F)(F)F)cc1)NCCc1cnc[nH]1 (stereo not given) | -0.0291 |
| O=C(c1ccc(OCCN2CCCCC2)cc1)c1c(-c2ccc(O)cc2)sc2cc(O)ccc12 | 0.0721 |
| O=C1CC[C@@H](C(=O)N2CSC[C@H]2C(=O)O)N1 ([pGlu]-[Thz]-OH) | 0.0189 |
| CN/C(=C\[N+](=O)[O-])NCCSCc1csc(CN(C)C)n1 | 0.0177 |
| CNCC[C@@H](Oc1ccccc1C)c1ccccc1 | 0.0851 |

| SMILES | log fold change Tl+ flux |
| --- | --- |
| Cc1cccc(CCN2CCC(C(=O)c3ccc(NS(C)(=O)=O)cc3)CC2)n1 | -0.0658 |
| CN(C)CCOc1ccc(/C(=C(/CCCl)c2ccccc2)c2ccccc2)cc1 | 0.0185 |
| CC(C)(S)C(N)C(=O)O (stereo not given) | 0.0204 |
| CC[C@H]1OC(=O)[C@H](C)[C@@H](O[C@H]2C[C@@](C)(OC)[C@@H](O)[C@H](C)O2)[C@H](C)[C@@H](O[C@@H]2O[C@H](C)C[C@H](N(C)C)[C@H]2O)[C@](C)(O)C[C@@H](C)CN(C)[C@H](C)[C@@H](O)[C@]1(C)O | -0.0644 |
| NCC(O)c1ccc(O)c(O)c1 (stereo not given) | 0.0254 |
| CN1CC(=O)N2[C@H](c3ccc4c(c3)OCO4)c3[nH]c4ccccc4c3C[C@@H]2C1=O | 0.0361 |
| COC(=O)c1sccc1NN=C(C)c1ccc(NC(=O)C(Cl)Cl)cc1 | -0.0317 |
| Cc1cnc(C(=O)NCCc2ccc(S(=O)(=O)NC(=O)NC3CCCCC3)cc2)cn1 | 0.0321 |
| C/C(=C\C(=O)OCCCCCCCCC(=O)O)C[C@@H]1OC[C@H](C[C@@H]2O[C@H]2[C@@H](C)[C@H](C)O)[C@@H](O)[C@H]1O | 0.0116 |
| FC(F)(F)c1cc(C=Cc2noc(-c3ccc(CN4CCCC4)cc3)n2)cc(C(F)(F)F)c1 | -0.0108 |
| C[C@H]1O[C@H](O[C@H]2[C@H](O)[C@@H](O)[C@@H](O[C@H]3[C@H](O)[C@@H](O)C(O)O[C@@H]3CO)O[C@@H]2CO)[C@H](O)[C@@H](O)[C@@H]1N[C@H]1C=C(CO)[C@@H](O)[C@H](O)[C@H]1O (stereo not given in full) | 0.039 |
| CCCCN1CCCC1CNC(=O)c1cc(C#N)c2ccccc2c1OC (stereo not given) | -0.221 (active) |
| COc1ccc2[nH]c(S(=O)Cc3ncc(C)c(OC)c3C)nc2c1 (stereo not given) | 0.0255 |
| CN1[C@@H]2CCC[C@H]1CC(NC(=O)c1nn(C)c3ccccc13)C2 (stereo not given in full) | 0.0312 |
| COc1c(N2C[C@@H]3CCCN[C@@H]3C2)c(F)cc2c(=O)c(C(=O)O)cn(C3CC3)c12 | 0.0364 |
| CCN(CC)CC#CCOC(=O)C(O)(c1ccccc1)C1CCCCC1 (stereo not given) | 0.0257 |
| COc1nc(C)nc(Cl)c1NC1=NCCN1 | -0.00507 |
| CC(Cc1ccc(O)c(O)c1)(NN)C(=O)O (stereo not given) | 0.0475 |
| CSc1nc(C)nc(Sc2cccc(C(F)(F)F)c2)c1C#N | 0.0691 |
| Cc1cc2c(s1)Nc1ccccc1N=C2N1CCN(C)CC1 | 0.111 (active) |
